We go through 8 compounds from PubChem BioAssay (NCATS).

A short description of experiment [1]: Cell Viability - NIH 3T3 (AID 541).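 For activity change, negative = cytotoxicity: plate controls were DMSO alone for no effect and tamoxifen positive control for full effect.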 Note: nearly all actives have a fitted effect of over 25% in size. Note: potency is the fitted concentration of half-maximal effect. The settings on record: NIH 3T3 cell viability, qHTS; activity change, negative = cytotoxicity: at 92.2 µM (top of the series). Put shortly: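 NIH 3T3 mouse embryo fibroblasts (1000 cells/well) were plated in complete medium and treated with compound for 40 hr at 37 °C. Viability was read as intracellular ATP by CellTiter-Glo luminescence; AC50 values came from Hill-equation fits of concentration-response data.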
In general terms: Quantitative high-throughput screening tests each substance at several concentrations.

Experiment [2] in a line: Cell Viability - H-4-II-E (AID 543). Note: % is set by controls: 0 for no effect and ±100 for the full control effect; nearly all actives have a fitted effect of over 35% in size. Put shortly: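 Rat hepatoma H-4-II-E cells (1500/well) were plated, incubated 5 hr at 37 °C, then exposed to compounds for 40 hr at 37 °C. Cellular ATP was read by CellTiter-Glo luminescence; AC50 came from Hill-equation fits of concentration-response data.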
A short description of experiment [3]: Cell Viability - LYMP2-014 (AID 983).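 Note: plate controls were DMSO only for no effect and 92 µM tetraoctylammonium bromide for full effect; nearly all actives have a fitted effect of over 50% in size.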 In outline:
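Human lymphoblastoid cells (2500/well) were pre-incubated 5 hr at 37 C, then exposed to compounds in complete medium for 24 hr at 37 C. Intracellular ATP was read by CellTiter-Glo luminescence after 30 min at room temperature; AC50 from Hill fits.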

The nature of experiment [4]: Cell Viability - LYMP2-018 (AID 985).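 Note: compound exposure lasted 24 hr at 37 °C; plate controls were DMSO only for no effect and tetraoctylammonium bromide at 92 µM for full effect; nearly all actives have a fitted effect of over 50% in size.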 In outline:
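Human lymphoblastoid cells (2500/well) were pre-incubated 5 hr at 37 C, then exposed to compounds for 24 hr at 37 C in complete medium. Viability was read as intracellular ATP by CellTiter-Glo luminescence; AC50 values came from Hill-equation fits.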

A short description of experiment [5]: Cell Viability - LYMP2-024 (AID 988).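 Note: plate controls were DMSO only for no effect and 92 µM tetraoctylammonium bromide for full effect; nearly all actives have a fitted effect of over 60% in size.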 In outline:
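Human lymphoblastoid cells (2500/well) in complete medium were preincubated 5 hr at 37 C, then exposed to compounds for 24 hr at 37 C. Intracellular ATP was read by CellTiter-Glo luminescence; AC50 from Hill-equation fits of concentration-response data.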

Experiment [6] addresses Glucocorticoid receptor (Homo sapiens) (UniProt P04150). Put plainly: qHTS assay for small molecule agonists of glucocorticoid receptor signaling (AID 588532; active = well fitted curve in the direction sought with a large enough effect in the signal ratio, with a control signal flat; the % refers to the signal ratio;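 note: 100% = dexamethasone at 0.1 µM and 0% = DMSO only wells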). As to conditions: HeLa MMTV-bla, beta-lactamase ratio, agonist, 18 h; stronger effect = higher value; percent of dexamethasone control, DMSO zero. Put shortly:
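Using MMTV-bla HeLa cells in medium with 1% stripped FBS and 25 mM HEPES, compounds were titrated and incubated overnight-length (18 h). Beta-lactamase cleavage of CCF4 was quantified by dual-emission fluorescence.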

The target is the same in experiment [7]. The experiment is described as follows: qHTS assay for small molecule antagonists of glucocorticoid receptor signaling (AID 588533; active = well fitted inhibition curve with a large enough effect in the signal ratio, with a control signal flat, not every such curve was filed as active; the % refers to the signal ratio;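 note: cells stimulated with 2 nM dexamethasone as agonist; % is set by controls: 0 for no effect and ±100 for the full control effect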). Put shortly:
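Antagonist-mode qHTS: compound titrations added to GRE-bla HeLa cells, then dexamethasone 2 nM final; 18 h, 37 C. CCF4 FRET fluorescence normalized to dexamethasone and DMSO; IC50 from Hill fit.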

Experiment [8] addresses Peroxisome proliferator-activated receptor delta (Homo sapiens) (UniProt Q03181). The experiment is described as follows: qHTS assay for small molecule agonists of peroxisome proliferator-activated receptor delta signaling (AID 588534; calls by dose curve;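 note: 0% = DMSO basal wells and 100% = positive control agonist at 10 µM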). Put shortly: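 Cell-based beta-lactamase reporter assay run in agonist mode: cells seeded and incubated 5 hrs at 37 C, compounds added and incubated 18 hrs at 37 C. CCF4 dye fluorescence read after 2 hrs at RT; EC50 and efficacy from Hill fits.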

Experiment [9] in a line: qHTS assay for small molecule antagonists of peroxisome proliferator-activated receptor delta signaling (AID 588535; active = well fitted inhibition curve with a large enough effect in the signal ratio, with a control signal flat, not every such curve was filed as active; the % refers to the signal ratio;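 for max response: cells co-treated with a PPAR-delta agonist as stimulator during compound exposure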). The settings on record: HEK293T PPARd-UAS-bla, beta-lactamase FRET ratio, 18 h; 460 nm channel. In outline:
(§1)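 Cell-based beta-lactamase assay in antagonist mode: 4000 HEK293T PPAR-delta-UAS-bla cells per well, 5 hr preincubation then 18 hr compound incubation at 37 C. IC50 obtained by Hill equation fitting.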

The target of experiment [10] is Peroxisome proliferator-activated receptor delta (Homo sapiens) (UniProt Q03181). The description is as above. In outline:
as §1

Experiment [11] concerns the target Voltage-gated inwardly rectifying potassium channel KCNH2 (Homo sapiens) (UniProt Q12809). Put plainly: qHTS Assay for Small Molecule Inhibitors of the Human hERG Channel Activity (AID 588834).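 Note: top concentration of the series differs between compounds; % is set by controls: 0 for no effect and ±100 for the full control effect; lower thallium flux fluorescence means stronger hERG block; nearly all actives have a fitted effect of over 50% in size.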 In outline:
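U2OS cells transduced with hERG via BacMam (MOI ~100), plated 2000/well, loaded with FluxOR thallium dye, compound ~10 min, then stimulation buffer; fluorescence decrease read kinetically; AC50 from Hill fits.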

The nature of experiment [12]: qHTS assay for small molecule agonists of the antioxidant response element (ARE) signaling pathway (AID 651741; active = well fitted activation curve with a large enough effect in the signal ratio; the % refers to the signal ratio; note: potency is the fitted concentration of half-maximal effect; for activation: % of control where 0% means no effect). Put shortly:
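Seeding 2,000 ARE-bla HepG2 cells per well preceded a 5 h incubation at 37 C/5% CO2 and a 16 h compound exposure at 37 C. Beta-lactamase reporter activity was then quantified by fluorescence after 2 h with LiveBLAzer B/G FRET substrate.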

A short description of experiment [13]: qHTS assay for small molecule activators of the nuclear factor-kappa B (NF-kB) signaling pathway (AID 651749; active = well fitted activation curve with a large enough effect in the signal ratio; the % refers to the signal ratio; note: % of control where 0% means no effect). As to conditions: NF-kB-bla ME-180 cells, beta-lactamase FRET ratio, 16 h; stronger effect = higher value. Put shortly:
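Stably transfected ME-180 line; NF-kB response element upstream of beta-lactamase. Treatment: compound or DMSO, 16 hr. Detection: fluorescent FRET substrate.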

Experiment [14] is described as follows: qHTS assay for small molecule disruptors of the mitochondrial membrane potential - 5 hr assay (AID 651755; calls by dose curve; note: % is set by controls: 0 for no effect and ±100 for the full control effect; nearly all actives have a fitted effect of over 40% in size). In outline:
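HepG2, 2,000 cells/well, overnight attach; cpd or DMSO 5 hr, 37C/5% CO2; Mito-MPS 30 min 37C; fluor 490/535 + 540/590 nm.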

Experiment [15] can be described thus: qHTS assay for environmental chemicals that activate the Aryl hydrocarbon Receptor (AhR) signaling pathway (AID 651777). Note: % of control where 0% means no effect; nearly all actives have a fitted effect of over 15% in size. As to conditions: 1A2-DRE human hepatoma cells, luciferase, 24 h; activation: stronger effect = higher value. In outline: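 Measured luciferase activity, read 30 min after One-Glo addition at room temperature, from human hepatoma cells bearing a dioxin response element–CYP1A2 promoter reporter and exposed to compound for 24 hr at 37 C.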

The nature of experiment [16]: MultiTox-Fluor Cytotoxicity Assay - LYMP1-001 - Live Cells (AID 947).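 Note: 0% = DMSO only and full inhibition = tetraoctylammonium bromide control.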
Experiment [17] concerns the target Estrogen receptor (Homo sapiens) (UniProt P03372). The experiment is described as follows: qHTS assay for small molecule antagonists of estrogen receptor alpha signaling (AID 588513; active = well fitted curve in the direction sought with a large enough effect in the signal ratio, with a control signal flat, not every such curve was filed as active; the % refers to the signal ratio; note: % is set by controls: 0 for no effect and ±100 for the full control effect). Put shortly: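 ER-alpha-UAS-bla GripTite HEK 293 cells in medium with 2% charcoal/dextran-treated FBS were preincubated 4 h at 37 C, dosed with compound (1:2 titration), stimulated with 0.5nM 17-beta-estradiol for 18 h, then read by CCF4 beta-lactamase fluorescence.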

For experiment [18] the target is unchanged. The experiment is described as follows: qHTS assay for small molecule agonists of estrogen receptor alpha signaling (AID 588514; calls by dose curve;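 note: 0% = vehicle only and 100% = reference agonist; nearly all actives have a fitted effect of over 70% in size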). In outline: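 ER-alpha-UAS-bla GripTite HEK 293 cells in medium with 2% charcoal/dextran-treated FBS were treated with compound titrations at 37 C for 18 hrs; beta-lactamase reporter read by CCF4 fluorescence after 2 hrs at RT.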

Experiment [19] deals with Peroxisome proliferator-activated receptor gamma (Homo sapiens) (UniProt P37231). The experiment is described as follows: qHTS assay for small molecule agonists of peroxisome proliferator-activated receptor gamma signaling (AID 588536; active = well fitted curve in the direction sought with a large enough effect in the signal ratio, with a control signal flat, not every such curve was filed as active; the % refers to the signal ratio;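 note: 0% = DMSO basal wells and 100% = rosiglitazone at 2 µM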). In outline:
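HEK293 UAS-bla reporter line, 1% charcoal/dextran FBS; titration, 16 h, 37 C; CCF4 loading 2 h RT; fluorescence 460/530 nm. Normalized to rosiglitazone 2 uM = 100%, DMSO = 0%.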

For experiment [20] the target is unchanged. The experiment is described as follows: qHTS assay for small molecule antagonists of peroxisome proliferator-activated receptor gamma signaling (AID 588537; active = well fitted inhibition curve with a large enough effect in the signal ratio, with a control signal flat, not every such curve was filed as active; the % refers to the signal ratio;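 note: reporter cells co-stimulated with 50 nM rosiglitazone agonist during compound treatment; % of control where 0% means no effect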). Put shortly: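 Inhibitors of agonist-stimulated UAS-bla reporter activity were sought in HEK293 cells; rosiglitazone (50 nM) defined full signal and DMSO baseline. Curves fitted to Hill model gave IC50 and efficacy.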

Results filed as inconclusive are left out. Activity calls are given as the source filed them. Unless noted, calls come from the whole dose curve; as a rule, active = well fitted curve in the direction sought with a large enough effect; inconclusive = small, poorly fitted or top-dose-only effect, or another doubt; inactive = no such curve, though single readings can be large; an effect the other way counts as inactive or inconclusive.

Chain of Glucocorticoid receptor (Homo sapiens) (P04150 whole entry, looked up): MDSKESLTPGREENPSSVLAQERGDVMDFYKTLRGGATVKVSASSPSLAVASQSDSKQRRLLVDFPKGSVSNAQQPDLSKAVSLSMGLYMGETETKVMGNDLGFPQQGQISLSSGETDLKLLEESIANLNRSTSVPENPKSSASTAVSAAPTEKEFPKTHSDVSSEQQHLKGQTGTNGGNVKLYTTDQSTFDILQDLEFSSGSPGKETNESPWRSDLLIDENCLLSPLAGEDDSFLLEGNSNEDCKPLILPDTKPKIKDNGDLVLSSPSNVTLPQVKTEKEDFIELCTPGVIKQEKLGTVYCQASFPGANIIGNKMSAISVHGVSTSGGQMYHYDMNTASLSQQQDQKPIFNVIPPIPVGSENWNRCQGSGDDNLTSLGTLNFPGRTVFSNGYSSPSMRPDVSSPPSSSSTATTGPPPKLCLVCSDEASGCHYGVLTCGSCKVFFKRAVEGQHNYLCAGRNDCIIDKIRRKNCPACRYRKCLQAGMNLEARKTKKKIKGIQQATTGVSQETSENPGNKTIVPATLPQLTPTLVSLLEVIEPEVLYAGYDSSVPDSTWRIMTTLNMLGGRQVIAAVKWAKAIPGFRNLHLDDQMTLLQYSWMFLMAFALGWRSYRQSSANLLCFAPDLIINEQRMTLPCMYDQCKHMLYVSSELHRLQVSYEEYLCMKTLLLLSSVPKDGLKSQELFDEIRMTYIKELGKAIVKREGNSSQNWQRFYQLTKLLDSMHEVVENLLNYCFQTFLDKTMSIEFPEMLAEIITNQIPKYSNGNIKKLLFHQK
Chain of Estrogen receptor (Homo sapiens) (P03372 whole entry, looked up): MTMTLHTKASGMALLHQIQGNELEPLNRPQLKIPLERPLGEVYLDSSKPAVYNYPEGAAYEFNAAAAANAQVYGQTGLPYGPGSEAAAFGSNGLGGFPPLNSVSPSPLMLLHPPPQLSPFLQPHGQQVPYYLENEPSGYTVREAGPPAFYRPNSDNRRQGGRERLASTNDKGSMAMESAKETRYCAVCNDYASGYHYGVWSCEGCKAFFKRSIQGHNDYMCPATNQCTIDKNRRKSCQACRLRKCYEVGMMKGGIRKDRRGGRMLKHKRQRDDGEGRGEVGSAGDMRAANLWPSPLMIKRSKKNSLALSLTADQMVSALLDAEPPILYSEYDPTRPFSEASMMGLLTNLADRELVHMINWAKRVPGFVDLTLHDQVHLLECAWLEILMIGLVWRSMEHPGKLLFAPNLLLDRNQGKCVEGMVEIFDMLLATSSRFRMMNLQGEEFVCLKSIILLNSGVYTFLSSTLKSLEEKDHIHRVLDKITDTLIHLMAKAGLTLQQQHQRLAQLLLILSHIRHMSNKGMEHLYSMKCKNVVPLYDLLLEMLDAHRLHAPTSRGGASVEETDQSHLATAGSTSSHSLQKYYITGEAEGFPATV
Chain of Voltage-gated inwardly rectifying potassium channel KCNH2 (Homo sapiens) (Q12809 whole entry, looked up): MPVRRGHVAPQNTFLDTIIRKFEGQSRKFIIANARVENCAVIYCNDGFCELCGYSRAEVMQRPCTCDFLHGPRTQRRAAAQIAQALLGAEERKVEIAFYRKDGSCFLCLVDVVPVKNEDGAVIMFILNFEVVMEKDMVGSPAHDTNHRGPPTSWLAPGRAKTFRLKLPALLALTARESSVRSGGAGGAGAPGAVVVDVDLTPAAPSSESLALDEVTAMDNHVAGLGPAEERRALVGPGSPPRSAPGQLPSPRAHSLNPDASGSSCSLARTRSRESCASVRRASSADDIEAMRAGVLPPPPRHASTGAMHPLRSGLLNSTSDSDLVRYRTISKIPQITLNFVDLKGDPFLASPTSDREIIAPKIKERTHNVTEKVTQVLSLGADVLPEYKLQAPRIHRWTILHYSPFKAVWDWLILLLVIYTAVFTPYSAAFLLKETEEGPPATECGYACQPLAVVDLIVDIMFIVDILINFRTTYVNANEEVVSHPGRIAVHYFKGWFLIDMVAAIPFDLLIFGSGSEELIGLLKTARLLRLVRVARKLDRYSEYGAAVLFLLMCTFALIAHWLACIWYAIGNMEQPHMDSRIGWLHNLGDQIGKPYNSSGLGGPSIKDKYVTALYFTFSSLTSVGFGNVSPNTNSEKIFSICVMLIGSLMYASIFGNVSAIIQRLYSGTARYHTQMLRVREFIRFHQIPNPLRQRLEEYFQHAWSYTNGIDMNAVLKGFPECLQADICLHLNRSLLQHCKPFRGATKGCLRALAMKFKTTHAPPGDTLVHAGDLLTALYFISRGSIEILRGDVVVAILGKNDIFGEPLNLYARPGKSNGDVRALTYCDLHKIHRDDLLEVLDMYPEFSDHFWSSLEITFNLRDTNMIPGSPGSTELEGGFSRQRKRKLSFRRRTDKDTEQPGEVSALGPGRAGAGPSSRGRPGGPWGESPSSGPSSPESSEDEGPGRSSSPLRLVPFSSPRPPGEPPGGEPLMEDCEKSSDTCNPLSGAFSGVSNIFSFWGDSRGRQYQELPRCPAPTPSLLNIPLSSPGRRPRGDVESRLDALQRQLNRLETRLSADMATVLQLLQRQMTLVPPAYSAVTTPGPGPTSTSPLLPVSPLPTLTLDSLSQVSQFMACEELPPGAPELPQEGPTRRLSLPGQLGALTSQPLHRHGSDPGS
Chain of Peroxisome proliferator-activated receptor gamma (Homo sapiens) (P37231 whole entry, looked up): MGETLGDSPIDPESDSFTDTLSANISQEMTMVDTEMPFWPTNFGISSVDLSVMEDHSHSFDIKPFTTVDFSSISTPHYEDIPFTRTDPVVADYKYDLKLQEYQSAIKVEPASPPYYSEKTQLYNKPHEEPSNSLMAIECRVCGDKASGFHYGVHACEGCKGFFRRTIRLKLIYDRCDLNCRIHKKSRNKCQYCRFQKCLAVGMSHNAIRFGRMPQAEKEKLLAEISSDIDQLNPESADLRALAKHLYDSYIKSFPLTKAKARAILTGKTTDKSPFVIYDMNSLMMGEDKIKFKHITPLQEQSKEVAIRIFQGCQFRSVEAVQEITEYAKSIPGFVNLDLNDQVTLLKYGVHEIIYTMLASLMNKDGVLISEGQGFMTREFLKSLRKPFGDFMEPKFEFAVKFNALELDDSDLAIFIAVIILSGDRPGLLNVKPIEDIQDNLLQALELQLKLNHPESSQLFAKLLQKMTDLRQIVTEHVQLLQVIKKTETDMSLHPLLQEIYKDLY
Chain of Peroxisome proliferator-activated receptor delta (Homo sapiens) (Q03181 whole entry, looked up): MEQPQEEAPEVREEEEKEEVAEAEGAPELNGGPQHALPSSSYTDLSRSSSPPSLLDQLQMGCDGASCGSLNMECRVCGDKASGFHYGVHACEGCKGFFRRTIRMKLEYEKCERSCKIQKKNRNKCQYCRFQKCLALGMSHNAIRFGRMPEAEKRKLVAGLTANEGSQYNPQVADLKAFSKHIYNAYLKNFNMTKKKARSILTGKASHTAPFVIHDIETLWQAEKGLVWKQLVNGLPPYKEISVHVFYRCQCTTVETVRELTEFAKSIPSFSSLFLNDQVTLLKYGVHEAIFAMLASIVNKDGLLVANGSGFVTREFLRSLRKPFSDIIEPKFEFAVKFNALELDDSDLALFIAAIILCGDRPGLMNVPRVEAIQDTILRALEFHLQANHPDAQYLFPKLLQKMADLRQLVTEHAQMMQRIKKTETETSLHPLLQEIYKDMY

Regarding `O=NN1CCCCC1`, the Potency result in [1], in experiment [2], in experiment [3], in [4], in experiment [5] and in experiment [11] was “inactive” throughout. Further, the Potency result in [12] and in experiment [14] was “inactive” in each case. The figures for the activation in [6], in experiment [13] and in experiment [15] were 0.249% (inactive), -0.849% (inactive) and 1.05% (inactive), respectively. Also, the compound was classed as inactive in experiment [7], in experiment [8] and in [10]. Moreover, the max response in [9] is -27.9%.

For the compound `C=CCCl`, the Potency entry in experiment [1], in experiment [2], in [3], in [4], in experiment [5] and in experiment [17] was “inactive” in each case. Moreover, the Potency result in experiment [18], in experiment [20], in experiment [11] and in experiment [14] was “inactive” in each case. The call in experiment [16], in [7], in experiment [8] and in experiment [19] was inactive. Further, the activation is 2.78% (inactive) in experiment [6], -0.803% (inactive) in experiment [13] and 1.05% (inactive) in experiment [15].

Take `O=C(Cl)OCc1ccccc1`: the Potency result in experiment [1], in experiment [2], in experiment [3], in experiment [4], in [5] and in experiment [17] was “inactive” in each case. Also, the Potency entry in experiment [18], in [12] and in experiment [14] was “inactive” each time. Also, the call in experiment [16], in experiment [7] and in [19] was inactive. Besides, the activation in experiment [6] is -1.41% (inactive); in experiment [13], -0.156% (inactive).

Regarding `CN(C)C(=O)Cl`, the Potency entry in [1], in experiment [2], in [3], in experiment [17], in experiment [18] and in [20] was “inactive” throughout. Also, the Potency entry in [11], in [12] and in experiment [14] was “inactive” throughout. Also, the result in [16], in [7], in experiment [8], in [10] and in experiment [19] was inactive. Further, the activation in [6] is 12.7% (inactive); in experiment [13] it was -0.0384% (inactive); in experiment [15], -0.443% (inactive). Also, the max response in experiment [9] is -22.3%.

`N#CCBr`: the Potency in [1] is 10 µM (active); in experiment [12], 16.8 µM (active). Besides, the Potency entry in experiment [2], in [3], in experiment [4], in experiment [5], in experiment [17] and in [18] was “inactive” each time. In addition, in experiment [16], the result was inactive. The activation in [6] was -5.38% (inactive); in experiment [13], 0.342% (inactive).

As to `O=C(O)C(Cl)(Cl)Br`, the Potency entry in experiment [1], in [2], in [5], in [20], in experiment [11] and in [14] was “inactive” each time. Moreover, the compound was classed as inactive in [16], in [7] and in experiment [8]. Further, the activation was -2.11% (inactive) in experiment [6] and 0.0306% (inactive) in [15]. The Potency in experiment [12] was 42.2 µM (active).

For `OCCCCO`, the Potency entry in experiment [1], in experiment [2], in experiment [3], in experiment [4], in experiment [20] and in experiment [11] was “inactive” throughout. The Potency result in experiment [12] and in experiment [14] was “inactive” in each case. For the same compound, the result in experiment [16], in [7], in experiment [8], in [10] and in experiment [19] was inactive. Further, the activation in experiment [6] was -5.33% (inactive); in experiment [13], -0.721% (inactive); in experiment [15] it was -0.427% (inactive). Further, in [9], the max response was -23.5%.

With `O=S(=O)(O)F`, the Potency result in experiment [1], in [2], in [3], in experiment [4], in experiment [17] and in experiment [11] was “inactive” each time. In addition, the Potency result in experiment [12] and in experiment [14] was “inactive” each time. For the same compound, the call in [16], in [8] and in [10] was inactive. For the same compound, the max response in [9] turned out to be 7.1%. Also, in [15], the activation was 0.54% (inactive).
